Measured values: the supplement of paper PMC10127200
Structures can show the parent of a compound that is named as a salt.

Tests used:
Test in all cases: Euclidean distance of Cell Painting phenotypic profile (signed KS, 77 features) to DMSO centroid (dimensionless distance); 5 or 10 uM (library dependent); higher = stronger phenotypic change vs DMSO (phenoactivity)
Conditions in all cases: 48 h
786-O = system: 786-O
In short: (§1)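 Harmony extracted 77 features from 20X confocal images (9 fields/well) of stained cells, scoring each as a signed Kolmogorov-Smirnov statistic against same-plate vehicle wells. The cells, five cancer lines and a healthy fibroblast line, had received library compounds for 48 h at 10 or 5 uM depending on library, with 0.1% DMSO final. Phenoactivity is the Euclidean distance from each plate-position-corrected, correlation-weighted, top-dose replicate-averaged profile to the median vehicle profile.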

A549 = system: A549
In short: as §1

DU145 = system: DU145
In short: as §1

FB = system: FB
In short: as §1

HEPG2 = system: HEPG2
In short: as §1

OVCAR4 = system: OVCAR4
In short: as §1

| Compound | Euclidean distance (786-O) | Euclidean distance (A549) | Euclidean distance (DU145) | Euclidean distance (FB) | Euclidean distance (HEPG2) | Euclidean distance (OVCAR4) |
| --- | --- | --- | --- | --- | --- | --- |
| O=c1[nH]cnc2nc[nH]c12 [Hypoxanthine] | 1.19 | 1.2 | 1.16 | 1.66 | 0.856 | 2.43 |
| Cc1c(-c2cnccn2)ssc1=S [Oltipraz] | 1.13 | 0.941 | 0.666 | 0.877 | 1.11 | 1.3 |
| CCCCCCCCCCCCCCCCOP(=O)([O-])OCC[N+](C)(C)C [Miltefosine] | 1.74 | 1.27 | 1.17 | 1.39 | 1.15 | 1.63 |
| C[C@H]1O[C@@H](O[C@H]2CC[C@@]3(C)[C@@H](CC[C@]4(C)[C@@H]3C=C[C@]35OC[C@@]6(CCC(C)(C)C[C@H]63)[C@@H](O)C[C@]54C)[C@]2(C)CO)[C@H](O)[C@@H](O[C@@H]2O[C@H](CO)[C@@H](O)[C@H](O)[C@H]2O)[C@H]1O [Saikosaponin A] | 1.06 | 2.42 | 2.17 | 1.52 | 0.854 | 2.14 |
| COc1ccccc1[C@H](Cn1c(=O)n(C(C)(C)C(=O)O)c(=O)c2c(C)c(-c3ncco3)sc21)OC1CCOCC1 [Firsocostat (GS-0976)] | 0.952 | 0.95 | 1.31 | 1.74 | 1.31 | 1.15 |
| Cc1nc2n(c(=O)c1CCN1CCC(c3noc4cc(F)ccc34)CC1)CCCC2O (stereo not drawn) [Paliperidone] | 0.901 | 0.427 | 0.828 | 0.783 | 0.494 | 0.895 |
| CC(C)C(=O)Oc1ccc(CO)cc1[C@H](CCN(C(C)C)C(C)C)c1ccccc1 [Fesoterodine Fumarate] | 0.902 | 1.2 | 1.33 | 0.688 | 1.16 | 1.69 |
| CCCC(=O)[O-].[Na+] [Sodium butyrate] | 1.42 | 0.966 | 1.17 | 1.13 | 0.665 | 1.51 |
| OCc1c[nH]c2ccccc12 [Indole-3-carbinol] | 1.05 | 1.17 | 0.838 | 0.767 | 0.598 | 1.05 |
| CCn1nc(C(=O)O)c(=O)c2cc3c(cc21)OCO3 [Cinoxacin] | 1.03 | 1.18 | 0.942 | 1.56 | 0.617 | 1 |
| C[C@]1(O)C[C@@H](c2nc(-c3ccc4ccc(-c5ccccc5)nc4c3)c3c(N)nccn32)C1 [OSI-906 (Linsitinib)] | 1.12 | 1.34 | 0.877 | 1.19 | 1.12 | 1.27 |
| C[C@@H]1C[C@H]2[C@@H]3C[C@H](F)C4=CC(=O)C=C[C@]4(C)[C@@]3(F)[C@@H](O)C[C@]2(C)[C@@]1(OC(=O)c1ccco1)C(=O)SCF [fluticasone furoate] | 2.17 | 2.7 | 2.56 | 2.29 | 1.53 | 1.72 |
| C=CC(=O)N1CCC([C@@H]2CCNc3c(C(N)=O)c(-c4ccc(Oc5ccccc5)cc4)nn32)CC1 [Zanubrutinib (BGB-3111)] | 1.58 | 1.45 | 2.15 | 1.57 | 0.671 | 1.72 |
